High-throughput results (PubChem BioAssay)
An excerpt weighted towards active compounds, which were near 19% of everything screened.
TDP1 cell CPT – qHTS for Inhibitors of human tyrosyl-DNA phosphodiesterase 1 (TDP1): qHTS in cells in presence of CPT | chicken DT40 Tdp1-/-;hTDP1 cells + 20 nM CPT, ATP luminescence, 48 h | Potency, µM (series often up to 46.2 µM), inactives show at the highest dose activity change, negative = growth inhibition, hits mostly inhibitors | 420,000 tested, 12% active | AID 686979, 2013; also: potency is read from the fitted curve at half-maximal effect; % is scaled to controls: 0 for no effect and ±100 for the full control effect; nearly all actives have a fitted effect of over 55% in size
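Cell growth measured by CellTiter-Glo luminescence after a minimum 48 h, 37 C compound exposure with 20 nM CPT in Tdp1-knockout DT40 cells stably expressing hTDP1, seeded 400/well; qHTS titration format.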
IL1B secr inh – qHTS for Inhibitors of Inflammasome Signaling: IL-1-beta AlphaLISA Primary Screen; 360,000 tested, 4.7% active; THP-1 LPS/ATP IL-1B secretion, AlphaLISA, 16 h; hits give low values; AID 743279, 2014; activity change, % at 57.5 µM; in the data active = activity change below about -50%; inconclusive = mostly about -30% to -49%; also: % is scaled to controls: 0 for no effect and ±100 for the full control effect
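THP-1 cells pretreated 1 hr with compounds (up to 57.5 uM final), then stimulated with LPS (250 ng/mL final) plus ATP (1.25 mM final); secreted IL-1B measured by AlphaLISA after 16 hr, decreased signal indicating inhibition.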
Chronic BCR inh – qHTS Assay to Find Inhibitors of Chronic Active B-Cell Receptor Signaling. 340,000 tested, 0.05% active. ABC-DLBCL IkBa-CBG/CBR reporter, luminescence ratio, 4 h. Potency, µM (series often up to 46.1 µM), for inactives: at the highest dose activity change, negative = inhibition, most hits filed as inhibitors; active = well fitted inhibition curve with a large enough effect in the signal ratio, with a control signal flat, not every such curve was filed as active; inconclusive = small, poorly fitted or top-dose-only effect, or effect the other way, or a change in a side signal; the % refers to the signal ratio;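 also: potency is read from the fitted curve at half-maximal effect; plate controls were basal doxycycline-induced cells for no effect and cells given 10 µM MG132 for full effect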
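Concentration-response series (up to 46 uM) were applied to TMD8 dual-reporter cells for 4 h at 37C with doxycycline. Green/red ratio, after filter-overlap correction, defined %Activity; red signal alone was normalised to basal cells and zero luminescence.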
SW480 rerep – A quantitative high throughput screen for small molecules that induce DNA re-replication in SW480 colon adenocarcinoma cells | Potency, µM (doses to about 46.1 µM), without a hit: top-dose re-replication activation, usual class: activators | SW480 DNA re-replication, Hoechst DNA content imaging, 48 h | 340,000 tested, 1.8% active; also: potency is read from the fitted curve at half-maximal effect; % of control where 0% means no effect; nearly all actives have a fitted effect of over 55% in size
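Hoechst fluorescence of nuclei (405 nm excitation, 500-530 nm emission) measured by plate-scanning imager after 48 hr compound exposure at 37 C; re-replication scored as increased number of nuclei with elevated intensity.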
MCF10A rereplic – A quantitative high throughput screen for small molecules that induce DNA re-replication in MCF 10a normal breast cells | AID 624296, 2012 | Potency, µM (doses to about 46.1 µM), inactives show at the top dose activity, positive = re-replication, usual class: activators | MCF 10A DNA re-replication, Hoechst nuclear intensity, 48 h | 350,000 tested, 2.9% active; also: potency is read from the fitted curve at half-maximal effect; % of control where 0% means no effect; nearly all actives have a fitted effect of over 50% in size
TDP1 cell noCPT – qHTS for Inhibitors of human tyrosyl-DNA phosphodiesterase 1 (TDP1): qHTS in cells in absence of CPT. DT40 Tdp1-/- hTDP1 cells, no CPT, ATP luminescence, 48 h. Potency, µM (series often up to 46.2 µM), for inactives: top-dose activity change, negative = growth inhibition, usual class: inhibitors. 420,000 tested, 15% active. AID 686978, 2013; also: potency is read from the fitted curve at half-maximal effect; % is scaled to controls: 0 for no effect and ±100 for the full control effect; nearly all actives have a fitted effect of over 55% in size
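Stably hTDP1-transfected Tdp1-null chicken DT40 cells were treated with library compounds minus camptothecin and grown for at least 48 hr at 37 °C, after which cellular ATP was quantified by luminescence.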
* marks the source's active call; other numbers are inactive results; u = inconclusive; x = no result shown; ! = not confirmed by another sample. Unless noted, calls follow the shape of the dose curve; as a rule, active = well fitted curve in the direction sought with a large enough effect; inconclusive = small, poorly fitted or top-dose-only effect, or another doubt; inactive = no such curve, though single readings can be large; an effect the other way counts as inactive or inconclusive.

SMILES	TDP1 cell CPT	IL1B secr inh	Chronic BCR inh	SW480 rerep	MCF10A rereplic	TDP1 cell noCPT
CC(C)CN(C(=O)CSc1nc2ccccc2o1)c1c(N)n(Cc2ccccc2)c(=O)[nH]c1=O	18.4µM*	9.8	u	u	-0.8%	20.6µM*
O=C(CSc1nc2ccccc2c2nc(-c3ccccc3)nn12)Nc1ccc(F)cc1	u	x	9.4%	x	x	14.6µM*
CN(C)C(=O)CSc1nnc(-c2ccc(F)cc2)c2ccccc12	1.0%	-0.7	-21.0%	4.1%	2.6%	u
CCOc1ccc(CNC(=O)Cn2nc(C)n3cccc3c2=O)cc1	-6.8%	x	x	x	x	-14.6%
O=C(COc1ccc2ccccc2c1)Nc1ccc(Br)cc1C(=O)O	8.1%	-4.1	u	-3.1%	9.2µM*	-13.3%
Cc1ccc(NC(=O)c2nc[nH]c2C(=O)NCCCCNC(=O)c2[nH]cnc2C(=O)Nc2ccc(C)cc2)cc1	u	-4.1	u	-0.6%	-1.3%	8.2µM*
COc1cc(/C=N/NC(N)=S)ccc1OCC(=O)Nc1ccc(C)cc1	u	-20.9	-5.4%	2.4%	2.7%	-26.6%
O=C(NC(=S)Nc1ccccn1)c1cccc([N+](=O)[O-])c1	u	-4.2	-16.2%	-2.7%	-2.0%	18.4µM*
Cc1ccc(-n2c3c(cc(C(=O)O)c2=O)C(=O)CC(C)(C)C3)cc1	-19.3%	10.8	19.0%	0.6%	-1.0%	-1.5%
CN(C)CCn1c(SCc2ccccc2C#N)nc2c(sc3ccccc32)c1=O	-21.0%	-5.8	0.5%	-10.7%	2.3%	u
CCOc1cc2[nH]c(=O)n(CCCCC(=O)N3CCN(c4ccccc4OC)CC3)c(=O)c2cc1OCC	13µM*	x	u	x	x	9.2µM*
O=c1cc(O)c2sc(Nc3ccc(F)c(Cl)c3)nc2[nH]1	3.26µM*	20.6	10.4%	0.5%	18.0%	3.66µM*
CC(=O)c1ccc(N2CCN(C(=O)c3cn(Cc4ccccc4)nc3-c3cccnc3)CC2)c(F)c1	u	-4.4	-11.3%	-10.5%	-6.4%	23.1µM*
CS(=O)(=O)N1CCc2cc(C(=O)N3CCOCC3)ccc21	-0.8%	-1.4	0.0%	-5.1%	-0.5%	7.3%
C[C@]12CCC(=O)C=C1C=C[C@@H]1[C@@H]2CC[C@@]2(C)[C@H]1CC[C@@]21CCC(=O)O1	u	-0.1	-14.7%	-5.2%	-3.2%	15µM*!
CC(C)(C)c1nc2c(s1)CCc1onc(-c3ccc(Cl)cc3)c1-2	6.4%	37.4	0.4%	-6.3%	16.3%	1.1%
Cc1cccc(C)c1NC(=S)N1CC(C)OC(C)C1 (centres undefined)	-4.1%	8.1	-14.0%	-8.3%	-0.1%	-9.2%
Cc1cccc(N2CCN(C(=O)CCCn3c(=O)c4cccn4c4cccnc43)CC2)c1C	u	-24.1	0.5%	-14.9%	u	18.4µM*
CC1C(c2ccccc2)N(C)C(c2ccccc2)C(C)C1(O)C#Cc1ccccc1 (centres undefined)	9.2µM*	-65.1*	u	4.2%	23.1µM*	10.3µM*
Cc1ccc2nc3c(c(Nc4ccccc4)c2c1)CCC3	u	x	u	-10.9%	-18.1%	u
Cc1cccc(C)c1NC(=S)N1CCCN(Cc2ccc(F)cc2)C1	0.4%	-50.9*	u	-4.6%	-1.1%	u
CCc1cccc(NC(=O)CN2CCCN(Cc3cccc(C)c3)S2(=O)=O)c1	u	x	x	x	x	29.1µM*
O=C(CSc1nnc(-c2cccnc2)n1-c1ccccc1)Nc1ccccn1	u	23.5	18.6%	3.7%	u	16.4µM*
CC(=O)N=Nc1[nH]c(N)c2ccccc12	17.2%	1.7	2.7%	-3.7%	-0.9%	0.5%
CCOC(=O)[C@]12CCC=C1N(Cc1ccc(Cl)cc1Cl)C(=O)[C@H](CC(=O)N1CCOCC1)C2	u	-6.5	x	x	x	20.6µM*
SMILES	TDP1 cell CPT	IL1B secr inh	Chronic BCR inh	SW480 rerep	MCF10A rereplic	TDP1 cell noCPT
CCOC(=O)[C@]12CCC=C1N(Cc1ccco1)C(=O)[C@H](CC(=O)NCCCOC)C2	0.7%	-12.7	x	x	x	-24.3%
CCOC(=O)c1[nH]c(C)c(C(=O)Nc2ccc(C)c(Cl)c2)c1C	16.4µM*	0.0	0.0%	u	20.6µM*	u
CN1CCN(c2ncc3nc(-c4cn(C)c5ccccc45)c(=O)n(C)c3n2)CC1	23.1µM*	x	x	x	x	23.1µM*
COc1ccc(C(=O)Nc2ccccc2N2CCN(C(=O)C(C)C)CC2)cc1Cl	u	-16.3	15.2%	-0.3%	2.7%	u
COc1cc(COc2ccc(S(=O)(=O)N3CCOCC3)cc2[N+](=O)[O-])ccc1OC(F)F	18.4µM*	-11.4	x	1.8%	u	u
C[C@@H]1CCCCCCCCC(=O)OCCN1C(=O)OC(C)(C)C	16.4µM*	20.8	3.6%	-10.4%	6.4%	u
CN(C)CCOc1cc(Cl)cc(Cl)c1	-10.1%	26.0	10.2%	0.3%	-8.6%	9.3%
CC(C)=CCNc1ncnc2c1c(C#N)cn2C1OC(CO)C(O)C1O (centres undefined)	5.8µM*	3.8	x	u	14.6µM*	4.11µM*
Cc1nn(-c2ccccc2)c(C)c1NC(=O)COc1ccccc1C#N	u	18.5	x	x	x	-25.4%
O=C(COc1ccccc1Cl)NCCNC(=O)c1cnccn1	6.1%	0.4	0.0%	1.1%	7.6%	8.8%
CN(C)Cc1ccccc1-c1nc(N(C)Cc2ccco2)c2ccccc2n1	18.4µM*	x	x	x	x	8.2µM*
Cc1cc(C)n(Cc2ccc(NC(=O)c3ccc(COc4ccccc4Br)cc3)cc2)n1	20.6µM*	-74.7*	u	19.0%	51.1%	29.1µM*
CCCC(=O)Nc1cc(S(=O)(=O)N(CC)CC)ccc1Cl	-8.9%	-3.4	u	8.6%	2.1%	u
N#Cc1ccccc1OCCCN1CCC(C(O)(c2ccccc2)c2ccccc2)CC1	18.4µM*	u	x	x	x	u
CC(C)N(Cc1cn[nH]c1-c1ccc(-c2ccccc2)cc1)Cc1nccn1C	u	-73.5*	u	u	u	u
